± gives the standard deviation of the averaged measurements.
What follows are compounds tested on iBMDM (immortalised mouse bone-marrow-derived macrophages), LPS-stimulated (assay: mitochondrial superoxide (MitoSOX fluorescence) fold increase over unstimulated control; higher = more LPS-induced mitochondrial ROS (less inhibition)). Settings: inhibitor concentration: 500 nM; LPS: 100 ng/ml; time after LPS: 4 h.
Outline: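 Immortalised mouse bone-marrow-derived macrophages in black 96-well plates were kept in phenol-red-free 1% FCS/DMEM for 20 h, pretreated 30 min with kinase inhibitors (500 nM), loaded with 1 μM MitoSox for 10 min and then given LPS (100 ng/ml). Fluorescence at excitation/emission 510/580 nm was read on a ClarioStar plate reader every 60 min for 4 h, with wells in triplicate. Mitochondrial superoxide is given as fold induction over untreated macrophages, averaged across replicates.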

Row | SMILES | mitochondrial superoxide
1 | Nc1ncnc2c1c(-c1cccc(OCc3ccccc3)c1)cn2C1CC(CN2CCC2)C1 (configuration not stated) | 1.63 ± 0.029
2 | COc1cc2ncnc(Nc3ccc(F)c(Cl)c3)c2cc1NC(=O)/C=C/CN1CCCCC1 | 1.57 ± 0.069
3 | CCc1ccc(/C=C2/SC(=S)NC2=O)cc1 | 1.36 ± 0.0082
4 | CC(C)c1cnn2c(NCc3ccccc3)cc(NCCCCCCN)nc12 | 1.47 ± 0.059
5 | CNCc1ccc(-c2cc(-c3nc(-c4ccc(S(=O)(=O)C(C)C)cc4)cnc3N)on2)cc1 | 1.26 ± 0.018
6 | C#Cc1cccc(Nc2ncnc3cc(OCCOC)c(OCCO)cc23)c1 | 1.3 ± 0.14
7 | NC1(c2ccc(-c3nc4ccn5c(=O)[nH]nc5c4cc3-c3ccccc3)cc2)CCC1 | 1.47 ± 0.14
8 | Cc1cc(Nc2ncc(Cl)c(Nc3ccccc3S(=O)(=O)C(C)C)n2)c(OC(C)C)cc1C1CCNCC1 | 1.39 ± 0.024
9 | Cc1nc(Nc2ncc(C(=O)Nc3c(C)cccc3Cl)s2)cc(N2CCN(CCO)CC2)n1 [Dasatinib] | 1.85 ± 0.068
10 | CC[C@@H]1C(=O)N(C)c2cnc(Nc3ccc(C(=O)NC4CCN(C)CC4)cc3OC)nc2N1C1CCCC1 | 1.39 ± 0.028
11 | COc1ccc(Cl)cc1NC(=O)Nc1cc(C)nc2ccccc12 | 1.652 ± 0.011
12 | CC[C@H](Nc1ncnc2[nH]cnc12)c1nc2cccc(F)c2c(=O)n1-c1ccccc1 [CAL-101 (Idelalisib, GS-1101)] | 1.48 ± 0.11
13 | Oc1cccc(-c2nc(N3CCOCC3)c3oc4ncccc4c3n2)c1 | 1.685 ± 0.012
14 | Clc1ccc(C2(c3ccc(-c4cn[nH]c4)cc3)CCNCC2)cc1 | 1.25 ± 0.042
15 | CS(=O)(=O)c1ccc(-c2cnc(N)c(C(=O)Nc3ccccc3)n2)cc1 | 1.6 ± 0.078
16 | O=C1c2ccc(Nc3ccc(F)cc3F)cc2CCc2ccc(OC[C@H](O)CO)cc21 [Skepinone-L] | 1.62 ± 0.049
17 | Nc1ncnc2c1c(-c1cnc3[nH]ccc3c1)nn2C1CCCC1 | 1.57 ± 0.058
18 | CO[C@H]1C[C@@H]2CC[C@@H](C)[C@@](O)(O2)C(=O)C(=O)N2CCCC[C@H]2C(=O)O[C@H]([C@H](C)C[C@@H]2CC[C@@H](O)[C@H](OC)C2)CC(=O)[C@H](C)/C=C(\C)[C@@H](O)[C@@H](OC)C(=O)[C@H](C)C[C@H](C)/C=C/C=C/C=C/1C [Rapamycin (Sirolimus)] | 1.7 ± 0.033
19 | COc1cc(Nc2ncc(F)c(Nc3ccc4c(n3)NC(=O)C(C)(C)O4)n2)cc(OC)c1OC [R406 (free base)] | 1.29 ± 0.065

Row | SMILES | mitochondrial superoxide
20 | Cn1cnc2c(F)c(Nc3ccc(Br)cc3Cl)c(C(=O)NOCCO)cc21 [Selumetinib (AZD6244)] | 1.61 ± 0.081
21 | COc1cc(N2CCC(N(C)C)CC2)ccc1Nc1ncc(Cl)c(Nc2ccccc2P(C)(C)=O)n1 | 1.33 ± 0.076
22 | CN(C)C/C=C/C(=O)Nc1cc2c(Nc3ccc(F)c(Cl)c3)ncnc2cc1O[C@H]1CCOC1 [Afatinib (BIBW2992)] | 1.77 ± 0.11
23 | CCC(=O)Nc1cccc(Oc2nc(Nc3ccc(N4CCN(C)CC4)cc3OC)ncc2Cl)c1 | 1.79 ± 0.061
24 | Cc1cc(C(=O)NOCCO)c(Nc2ccc(I)cc2F)n(C)c1=O | 1.39 ± 0.073
25 | Cc1cc(C)nc(NS(=O)(=O)c2ccc(NC(=S)NC(=O)COc3ccc(Br)cc3Cl)cc2)n1 | 1.61 ± 0.055
26 | Cc1cc(Nc2cc(N3CCN(C)CC3)nc(Sc3ccc(NC(=O)C4CC4)cc3)n2)n[nH]1 [VX-680 (Tozasertib, MK-0457)] | 1.73 ± 0.033
27 | Cc1cc(C)c(/C=C2\C(=O)Nc3ccccc32)[nH]1 [Semaxanib (SU5416)] | 1.3 ± 0.039
28 | Cc1cc(Nc2ncnc3ccc(-c4ccc(CNCCS(C)(=O)=O)o4)cc23)ccc1Oc1ccn2ncnc2c1 [HER2-Inhibitor-1] | 1.57 ± 0.063
29 | NC1(C(=O)N[C@@H](CCO)c2ccc(Cl)cc2)CCN(c2ncnc3[nH]ccc23)CC1 | 1.61 ± 0.029
30 | NC(=O)c1ccc(N(C(N)=O)c2c(F)cccc2F)nc1-c1ccc(F)cc1F | 1.327 ± 0.0024
31 | C=CC(=O)Nc1cccc(Nc2nc(Nc3ccc(OCCOC)cc3)ncc2F)c1 | 1.29 ± 0.019
32 | O=C(Nc1c[nH]nc1-c1nc2ccc(CN3CCOCC3)cc2[nH]1)NC1CC1 | 1.51 ± 0.036
33 | COc1cc2/c(=N/c3ccc(Br)cc3F)nc[nH]c2cc1OCC1CCN(C)CC1 [Vandetanib (ZD6474)] | 1.7 ± 0.077
34 | NC(=O)c1ncn([C@@H]2O[C@H](CO)[C@@H](O)[C@H]2O)c1N [Acadesine] | 1.36 ± 0.027
35 | COc1cc(CCc2cc(NC(=O)c3ccc(N4CC(C)NC(C)C4)cc3)n[nH]2)cc(OC)c1 (configuration not stated) | 1.53 ± 0.092
36 | N#C/C(=C(/N)Sc1ccc(N)cc1)c1ccccc1C(F)(F)F | 1.506 ± 0.0063
37 | Nc1ccc(C(=O)Nc2cccc(-c3nc(N4CCOCC4)c4oc5ncccc5c4n3)c2)cn1 | 1.24 ± 0.028
